In PubChem BioAssay (NCI) one finds growth data, which are given here for 25 molecules.

“And” between values parts separate entries of the source, which are not always exact repeats. Equal entries are not always repeated. The panel holds about 83,000 compounds, 20% with a hit somewhere; the sample as a whole holds those more often.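 Cell lines were cultured in 96-well plates, exposed to a single compound concentration, and assessed for percent growth 48 hours later.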 The source made the active and inactive calls. The calls were made as follows: active = growth percent below 10; inactive = the rest.

For this test, the system named is MDA-MB-468 breast. The test is described as follows: NCI-60 one-dose screen, 48 h (100 = growth as untreated, 0 = no growth, -100 = all killed). To be noted: 10 µM unless noted.

In the case of `O=c1c2ccccc2nc(-c2ccccc2Cl)n1-c1nnc(C(F)(F)F)s1`, the growth is 19.7% (inactive).
On to `NCCc1cc(O)c(O)cc1O`, for which the growth is 96.2% (inactive).
Turning to `CCCOC(=O)N[C@H]1CCc2c(Br)c(OC)c(OC)c(OC)c2-c2ccc(SC)c(=O)cc21`, the growth is -14.2% (active).
As for `C/C(=C\c1ccc(Cl)c(Cl)c1)[N+](=O)[O-]`, the growth was -77.9% (active) and 93.8% (inactive).
With `COC(=O)CC12CC(NC(=O)c3csc([C@@H](C[C@H](C(C)C)N(C)C(=O)[C@@H](NC(=O)[C@H]4CCCCN4C)C(C)C)OC(C)=O)n3)(C1)C2`, the growth is 38.6% (inactive).
For `CC12CCC(=O)C=C1C(O)CC1C2CCC2(C)C(O)CCC12` (stereo not given), the growth is 104% (inactive).
Turning to `COc1ccc(/C=C\[N+](=O)[O-])cc1OC`, the growth is 53.6% (inactive) and 11.6% (inactive).
With `COC(=O)[C@@H](NC(=O)c1cn(CCC2CCCCC2)c2ccccc12)C(C)(C)C`, the growth was 82.3% (inactive).
For `Nc1c(F)cc(-c2nc3cc(F)ccc3[se]2)cc1Br`, the growth is -35.4% (active).
As for `O=c1[nH]c2ccccc2n1C1CCN(CCCC(c2ccc(F)cc2)c2ccc(F)cc2)CC1`, the growth is 33% (inactive).
For the molecule `CCCC[C@H](NC(=O)[C@H]1CCCN1C)C(=O)N(C)[C@H](C[C@@H](OC(C)=O)c1nc(C(=O)N[C@@H](Cc2ccccc2)C[C@H](C)C(=O)OCC)cs1)C(C)C`, the growth is 7.04% (active).
With `O=C1C2CC=CCC2C(=O)N1SC(Cl)(Cl)Cl` (stereo not given), the growth was 103% (inactive).
Regarding `CCCCCC1(CCBr)C(=O)NC(=O)NC1=O`, the growth was 103% (inactive).
Take `Clc1ccc(SSC(Cl)(Cl)Cl)cc1`: the growth is 104% (inactive).
Turning to `NC(N)=N/N=C\c1c[nH]c2ccc(Br)cc12`, the growth is -6.01% (active).
For the molecule `COc1cc2c(c(OC)c1OC)-c1ccc([O-])c(=O)cc1[C@@H](NC(C)=O)CC2.COc1cc2c(c(OC)c1OC)-c1ccc([O-])c(=O)cc1[C@@H](NC(C)=O)CC2.[Cu+2]`, the growth is 2.02% (active).
With `COC1=CC(=O)O[C@@H](/C=C/c2ccc3c(c2)OCO3)C1`, the growth is 103% (inactive).
Turning to `CN1C(=O)N[C@H]2[C@@H]3NC(=O)c4ccc(Br)n4[C@@H]3C[C@]21O`, the growth is -50.6% (active).
In the case of `COc1cc(C2CC(=O)Nc3nc(N)[se]c32)cc(OC)c1OC` (stereo not given), the growth is 99.3% (inactive).
With `CCOc1ccccc1C(=O)OCC(Cl)(Cl)Cl`, the growth was 110% (inactive).
Take `CC[C@H](C)[C@H](NC(=O)C12C3C4C1C1C2C3C41NC(C)=O)C(=O)N(C)[C@H](C[C@@H](OC(C)=O)c1nc(C(=O)N[C@@H](Cc2ccccc2)C[C@H](C)C(=O)OC)cs1)C(C)C` (stereo not given in full): the growth is 11.5% (inactive).
With `N#C[Se]CCN1C(=O)c2ccccc2C1=O`, the growth was 20.4% (inactive).
For `C[C@@]12CC=C3c4nc(Nc5cccc(O)c5)sc4CC[C@]3(C)[C@H]1CC[C@]1(C)C(=O)CC[C@@H]21`, the growth is 32.2% (inactive).
With `COc1ccc(/C=C/c2cc(OC)c(OC)c(OC)c2)cc1NC(=O)/C=C/c1ccc(F)cc1` the figure was 13.3% (inactive); with `C/C(Cc1ccc(Cl)cc1)=C(\c1ccc(OCCN2CCOCC2)cc1)c1ccc(OC(=O)Cc2ccccc2)cc1`, 88.7% (inactive).
